DT40 TDP1 CPT: growth inhibition of DT40 Tdp1-/-;hTDP1 cells with camptothecin (screen for TDP1 inhibitors). chicken DT40 Tdp1-/-;hTDP1 cells + 20 nM CPT, ATP luminescence, 48 h. Potency, µM (series often up to 46.2 µM), usual class: inhibitors. 420,000 tested, 12% active; also: nearly all actives have a fitted effect of over 55% in size
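Chicken DT40 Tdp1-/- cells complemented with human TDP1, 400 cells/well, exposed to compounds plus 20 nM camptothecin for at least 48 h at 37 C; viability read as ATP content by CellTiter-Glo luminescence.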
IL-1B inflam inh: inhibitors of inflammasome signaling (IL-1 beta secretion). THP-1 LPS/ATP IL-1B secretion, AlphaLISA, 16 h; stronger effect = lower value. 360,000 tested, 4.7% active. AID 743279. activity change, % at 57.5 µM; in the data active = activity change below about -50%; inconclusive = mostly about -30% to -49%
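THP-1 cells pretreated 1 hr with compounds (up to 57.5 uM final), then stimulated with LPS (250 ng/mL final) plus ATP (1.25 mM final); secreted IL-1B measured by AlphaLISA after 16 hr, decreased signal indicating inhibition.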
HT1080-NT tox: kills 2HG-producing HT-1080-NT fibrosarcoma cells; HT-1080-NT fibrosarcoma viability, CellTiter-Glo ATP luminescence, 48 h; Potency, µM (titrated, usually from 46.1 µM), hits mostly cytotoxic; 360,000 tested, 1.6% active;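 also: NT is the 2HG producing partner of a matched IDH1 knockdown line; nearly all actives have a fitted effect of over 55% in size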
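Fibrosarcoma NT cells, 750 per well in 5% FBS RPMI, were exposed to compound for 48 hours. Viability: CellTiter-Glo luminescence.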
HT1080 IDH1KD tx: toxicity to HT-1080 IDH1 knockdown cells (counter line). Potency, µM (highest dose often 46.1 µM), actives largely listed as cytotoxic. AID 686971. HT-1080 IDH1 knockdown viability, ATP luminescence, 48 h. 360,000 tested, 2% active
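Assay cells: HT-1080 with IDH1 knockdown, 750 per well, RPMI/5% FBS. Exposure: 48 h at 37 °C following 2 h pre-incubation. Read: CellTiter-Glo luminescence; fitted concentration-response, curve class assigned.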
DT40 TDP1 no CPT: qHTS for Inhibitors of human tyrosyl-DNA phosphodiesterase 1 (TDP1): qHTS in cells in absence of CPT | AID 686978, 2013 | DT40 Tdp1-/- hTDP1 cells, no CPT, ATP luminescence, 48 h | 420,000 tested, 15% active | Potency, µM (series often up to 46.2 µM), most hits filed as inhibitors; also: nearly all actives have a fitted effect of over 55% in size
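Chicken DT40 Tdp1-/- cells stably complemented with human TDP1 were seeded at 400 cells/well with DMSO in place of 20 nM camptothecin. After compound pinning, cells grew at least 48 hr at 37 °C; viability read by CellTiter-Glo luminescence.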
Hits are given with their value; - = inactive; ? = inconclusive; . = no result given; [ ] = remark or other dose. The list is not random: actives were taken first. Their share in the collection is about 19%. Unless noted, calls follow the shape of the dose curve; as a rule, active = well fitted curve in the direction sought with a large enough effect; inconclusive = small, poorly fitted or top-dose-only effect, or another doubt; inactive = no such curve, though single readings can be large; an effect the other way counts as inactive or inconclusive.

SMILES	DT40 TDP1 CPT	IL-1B inflam inh	HT1080-NT tox	HT1080 IDH1KD tx	DT40 TDP1 no CPT
O=C(O)C[C@@H](O)C(=O)O	-	-	-	-	-
COc1ccc(-c2ccc(-c3cc(=O)oc4cc(OC)c(OC)c(OC)c34)cc2)cc1	-	-	-	-	-
O=c1c2c3c(sc2nc2n1CCCCC2)CCC3	-	-	-	-	-
COc1cc2c(cc1OC)C(C)N(C(=O)c1cc3c(C)cc(C)cc3[nH]1)CC2 (stereo unspecified)	16µM	-81	?	6.5µM	16µM
COc1ccc(C(C)C)cc1S(=O)(=O)NCCc1c(C)[nH]c2c(Cl)cccc12	29.1µM	.	.	.	?
CC(C)(C)C(=O)CSc1nc(N)cc(=O)[nH]1	-	-	-	-	-
CC(C)c1cc2c(c(O)c1O)[C@@]13CCCC(C)(C)C1CC2OC3=O (stereo partly specified)	5.2µM	-	-	?	8.2µM
COc1ccc(/C(C)=N/NC(=O)C(NC(=O)c2ccccc2)c2n[nH]c(=O)c3ccccc23)c(OC)c1 (stereo unspecified)	-	-	-	-	-
O=C(Nc1cccc(-c2cccc(F)c2)c1)C1CCN(Cc2ccc(CO)o2)CC1	?	-	?	?	?
CCOC(=O)c1c(NC(C)=O)c2c3c(sc2n1Cc1cccc(Cl)c1)CCCC3	?	.	.	.	15µM
N#Cc1cccc(-c2nccc(NCc3ccccc3)n2)c1	?	.	.	.	-
COc1ccc(-c2cn(CCO)c(-c3ccncc3)n2)cc1	-	-	?	-	-
COc1cccc(C(=O)C2CCCN(C(=O)c3ccccn3)C2)c1 (stereo unspecified)	-	-	-	-	-
CCOC(=O)c1cc(C(=O)OCC)c2ccccn2c1=O	?	-	-	-	18.4µM
O=C(NCc1nnnn1-c1ccc(F)c(F)c1)c1cc2ccccc2o1	-	-	-	-	-
CN=C1SC(CC(=O)Nc2ccccc2F)C(=O)N1/N=C/c1ccc(O)c(OC)c1 (stereo unspecified)	23µM	-	?	?	13µM
COc1ccc(CNC(=O)c2cc3c(=O)oc4ccc(C)cc4c3s2)c(OC)c1	-	.	.	.	-
COc1ccccc1-c1nnc(C2CCN(S(=O)(=O)c3ccccc3[N+](=O)[O-])CC2)o1	?	-	-	-	-
CCCCC12CN3CC(C)(CN(C1)C3c1c(C)[nH]c(=O)[nH]c1=O)C2=O (stereo unspecified)	-	.	.	.	-
CCN(CC)CCOC(=O)c1ccc(Nc2c3c(nc4ccccc24)CCC3)cc1	?	.	.	.	18.4µM
COc1cccc([C@@H]2Oc3ccc(OC)cc3C(=O)[C@H]2O)c1	6.5µM	-	?	-	12µM
Cc1ccccc1CSc1nc2nc(C)c(Cc3ccccc3)c(C)n2n1	-	.	.	.	16µM
CN1C(=S)N(c2cccnc2)C(=O)/C1=C\c1ccc(C(C)(C)C)cc1	16µM	-	?	?	15µM
CC(C)(C)C(=O)Nc1ccc(C(=O)NCc2cccnc2)cc1	-	-	-	-	-
O=C(C1CCN(S(=O)(=O)c2cccc3nsnc23)CC1)N1CCCCC1	-	-	-	-	-
SMILES	DT40 TDP1 CPT	IL-1B inflam inh	HT1080-NT tox	HT1080 IDH1KD tx	DT40 TDP1 no CPT
CC(=O)Nc1ccc(OS(=O)(=O)c2c(C)cc(C)cc2C)cc1	?	-	-	-	?
Cc1c(CNCCCc2ccccc2)c(C(=O)O)c(C)n1Cc1ccc(Cl)cc1	?	.	.	.	21µM
O=S(=O)(Nc1ccccc1)c1ccc(-c2csnn2)cc1	?	?	-	-	23µM
CCN(CCCNc1cc2c(c(N)c1S(=O)(=O)O)C(=O)c1ccccc1C2=O)c1ccccc1	?	-	-	-	18.4µM
O=C(CN1C(=O)NC(c2ccccc2)(c2ccccc2)C1=O)N1CCN(c2ccccc2F)CC1	?	?	-	-	4.11µM
O=C(CSc1ccsc1[N+](=O)[O-])NCCc1ccccc1	-	-	-	-	-
C[n+]1c(/C=C/c2ccnc3ccccc23)cc(/C=C/c2ccnc3ccccc23)c2ccccc21	5µM	.	.	.	2.5µM
CCc1nnc(N/N=C/c2ccccc2Cl)n1N	-	-	?	15.8µM	-
COc1ccccc1-c1nc(SCC(=O)NCc2ccc(C)cc2)c2c(=O)n(C)c(=O)n(C)c2n1	-	.	.	.	-
O=C(CSCSCC(=O)Nc1ccc2c(c1)OCO2)Nc1ccc2c(c1)OCO2	14.6µM	-	?	?	?
Cc1ccc(C(=O)Nc2ccc3ccccc3c2)cc1	-	-	-	-	-
O=C(CC(O)(CC(=O)OCc1ccccc1)C(=O)OCc1ccccc1)OCc1ccccc1	-	-55	-	-	?
N#C/C(=C/c1ccc(-c2ccccc2[N+](=O)[O-])o1)C(N)=O	-	-	-	-	-
O=C(CC[C@H]1O[C@@H](n2cnc3c(NC(=O)c4ccccc4)ncnc32)[C@H](O)[C@@H]1O)NCCc1cc2ccccc2[nH]1	-	?	-	-	-
O=C(CN1C(=O)CCC1=O)Nc1nc(-c2ccccn2)cs1	?	-	-	-	-
COc1c(Br)cc(Br)cc1/C=N/NC(=O)c1cccnc1	18µM	-	-	?	?
CCc1nc2ccc(C(=O)NCCCn3ccnc3)cn2c1N(C)Cc1cc2ccccc2s1	?	?	21µM	?	16µM
N[C@@H](Cn1ccc(=O)n(Cc2ccccc2C(=O)O)c1=O)C(=O)O	-	.	.	.	-
CCOC(=O)c1ccc(NC(=O)CCc2c(C)nc3cc(-c4ccc(OC)cc4OC)nn3c2C)cc1	-	.	.	.	?
COc1cc(OC)cc(-c2cc3nc(C)c(CCC(=O)NCc4ccccc4)c(C)n3n2)c1	?	?	-	-	18µM
CSc1nccc(NC(=O)c2cccc(Br)c2)n1	-	?	-	-	21µM
CC(CC(=O)NC(C)c1ccc2c(c1)OCCO2)c1ccccc1 (stereo unspecified)	-	-	-	-	-
COc1ccc(-n2nc(C(=O)NCc3cc(OC)ccc3OC)c3c4ccccc4n(C)c3c2=O)cc1	-	-	-	-	-
O=[N+]([O-])c1cccc(S(=O)(=O)NCC2CC3CCC2C3)c1 (stereo unspecified)	-	-	-	-	?
O=C(/C=C/c1ccc(-c2ccccc2[N+](=O)[O-])o1)c1ccc(Br)cc1	?	-65.9	?	?	16.4µM
Cc1ccc(CCNC(=O)CCn2nc(-c3ccccc3)ccc2=O)cc1	?	.	.	.	-
CN(C)CCNc1nc2sc3c(c2c(=O)n1-c1ccccc1)CCCCC3	-	.	?	?	?

Source: PubChem BioAssay
